A selection: hits, their analogues and other compounds. The true share with any hit is near 3.4%.
SIRT5 block – inhibitors of human sirtuin-5 desuccinylase; Purified SirT5, succinyl-peptide AMC, trypsin-coupled fluorescence; inhibition, % at 15 µM; hit rate 1.1% among 330,000; AID 652115; in the data active = inhibition above about 15%; inconclusive = no clear call, values can overlap the other calls
Target sequence (Q9NXA8 whole entry, looked up): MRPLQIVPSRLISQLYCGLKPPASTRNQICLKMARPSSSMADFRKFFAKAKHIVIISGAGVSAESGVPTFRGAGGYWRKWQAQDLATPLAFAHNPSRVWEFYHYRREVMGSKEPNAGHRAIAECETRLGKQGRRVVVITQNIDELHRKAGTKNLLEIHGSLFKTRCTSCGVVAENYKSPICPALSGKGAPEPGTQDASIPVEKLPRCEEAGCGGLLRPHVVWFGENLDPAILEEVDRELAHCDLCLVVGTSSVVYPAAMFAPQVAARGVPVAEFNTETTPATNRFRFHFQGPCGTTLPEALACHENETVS
LGR2 antag – inhibitors of bursicon-induced Drosophila LGR2 receptor cAMP signaling | inhibition, % at 9.99 µM | hit rate 0.35% among 380,000 | HEK293 LGR2, CRE-luciferase, bursicon-stimulated, 4 h;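 active = drop in luminescence signal, shown as inhibition above about 50% in the replicate tests, limit read from the data, passing the limit was not always enough; inconclusive = probably only some replicates passing the limit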;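 also: agonist challenge used bursicon conditioned medium at about half maximal strength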
PGC1a acetyl inh – modulators of PGC1a acetylation. U2OS PGC1a acetylation, AlphaScreen anti-acetyl-lysine; with virally co-expressed GCN5 acetyltransferase. inhibition, % at 15.6 µM. hit rate 0.17% among 350,000;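 active = every replicate shows inhibition of at least 40%; inconclusive = mean inhibition at least 40% but some replicate below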
PAX8 reporter – lowers PAX8-driven luciferase in RMG-I cells. hit rate 1.2% among 360,000. inhibition, % at 12.6 µM. RMG-I TPO-luciferase reporter, SteadyGlo, 24 h;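 active = mean replicate inhibition at least 60% with every replicate also reaching 60%; inconclusive = only one of the two criteria is met; inactive = mean below 60% and not all replicates reaching 60%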;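 also: luciferase light reporting Pax8 driven TPO promoter activity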
EWS-Fli block – blocks EWS/Fli oncoprotein-driven transcription; inhibition, % at 12.6 µM; hit rate 0.67% among 350,000; A673 NR0B1-luciferase reporter, viability-normalised;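 active = mean inhibition of at least 50% after viability correction, with every replicate also passing that limit; inconclusive = mean reaches 50% but only one of two replicates passes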;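 also: firefly luciferase signal divided by Alamar Blue viability fluorescence both relative to DMSO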
rRNA inh HTS – inhibitors of bacterial rRNA selective over humanized ribosomes | E. coli WT GFP vs humanized-ribosome RFP mutants, fluorescence, 24 h; hits give low values; DMSO median 0, no signal -100 | GFP signal change (wild-type ribosome), % (no concentration beside the values) | hit rate 1.6% among 350,000 | AID 720706;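 active = significant combined selectivity score with lowered wild-type GFP, culture density cut under 30%, mutant RFP and density less affected; inactive = any of these conditions unmet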
Of the large screens only hits and unclear results are named; the others gave an inactive call.

COCc1nc2ccccc2n1Cc1ccccc1C	SIRT5 block 38
CCOc1cc(C(=O)OCc2cccc(OC)c2OC)ccc1OCC(=O)N1CCOCC1	SIRT5 block 15.8
COC(=O)c1sc(N)c(C(=O)OC)c1COC(=O)c1c(C)noc1C	none (no result: SIRT5 block, LGR2 antag, EWS-Fli block, rRNA inh HTS)
CO[C@H]1CN(C)C(=O)c2ccc(NC(C)=O)cc2OC[C@H](C)N(C(=O)CC2CC2)C[C@@H]1C	none (no result: PGC1a acetyl inh, PAX8 reporter, EWS-Fli block)
CCN(CC)c1ccc(N=Cc2ccc(N(CC)CC)cc2O)cc1	none (no result: SIRT5 block, LGR2 antag, PAX8 reporter, EWS-Fli block, rRNA inh HTS)
CO[C@H]1CN(C)C(=O)c2ccc(NC(=O)C3CCCC3)cc2OC[C@H](C)N(CCC(F)(F)F)C[C@H]1C	none (no result: PAX8 reporter)
O=C(C1CC1)N1CC(=O)N2[C@@H](CO)[C@@H](c3ccc(C#Cc4cccc(F)c4)cc3)[C@@H]2C1	none
N#CC1(NC(=O)Cn2ncc(Cl)c(Cl)c2=O)CCCCC1	PAX8 reporter 91, EWS-Fli block inconclusive
Cc1ccc(S(=O)(=O)N[C@@H]2CC[C@@H](CCNC(=O)CN3CCOCC3)O[C@@H]2CO)cc1	none
C[C@@H]1CN([C@@H](C)CO)C(=O)c2cccc(NC(=O)CCCCCC(=O)Nc3ccccc3N)c2O[C@@H]1CN(C)C(=O)Nc1ccccc1	none (no result: SIRT5 block, PGC1a acetyl inh, PAX8 reporter, EWS-Fli block)
C[C@@H]1CN([C@@H](C)CO)C(=O)c2cc(C#Cc3ccccc3F)cnc2O[C@@H]1CN(C)C(=O)Cc1cccnc1	none (no result: PAX8 reporter)
CC(=O)Nc1ccc(S(=O)(=O)N(CC(=O)Nc2cc(C)on2)Cc2ccc(F)cc2)cc1	rRNA inh HTS -24 (no result: PGC1a acetyl inh)
C[C@H](CO)N1C[C@H](C)[C@H](CN(C)Cc2ccc(-c3ccccc3)cc2)Oc2ncc(C#CCN(C)C)cc2C1=O	none (no result: PAX8 reporter)
COC(=O)/C=C/c1sc2nc(C)cc(C)c2c1N=CN(C)C	SIRT5 block 32.5
COc1ccc(CNC(=O)C(c2ccncc2)N(C(=O)Cc2cccs2)c2ccccc2)cc1 (stereo not given)	none (no result: PGC1a acetyl inh)
Cc1cc(C)c2nc(NNC(=O)c3ccc(S(=O)(=O)N4CCCCC4)cc3)sc2c1	rRNA inh HTS -12 (no result: LGR2 antag, PGC1a acetyl inh, PAX8 reporter)
O=C1/C(=C\c2cc(Cl)c(O)c(Cl)c2)SC(=S)N1Cc1ccccc1	none
C[n+]1ccc(/C=N/Nc2nc(Cl)c(C#N)c(Cl)c2Cl)cc1	PAX8 reporter 63
CCC(c1nnnn1C(C)(C)C)N1CCN(Cc2ccccc2OC)CC1 (stereo not given)	SIRT5 block 16.6
O=C(c1ccc(F)cc1)N1CC(=O)N2[C@H](CO)[C@H](c3ccc(/C=C/c4ccccc4)cc3)[C@@H]2C1	none
COc1ccc(S(=O)(=O)Nc2ccc3c(c2)CC(=O)N([C@H](C)CO)C[C@H](C)[C@@H](CN(C)CC2CCCCC2)O3)cc1	SIRT5 block 24 (no result: PAX8 reporter)
OC1c2cc(Br)ccc2N=C2CCCCCN21 (stereo not given)	PAX8 reporter 70 (no result: PGC1a acetyl inh)
CCCCCCCCCCCCCCCC[N+](C)(C)CC	PAX8 reporter 107.4, EWS-Fli block 53.0
O=C1O[C@H](c2ccccc2)[C@H](c2ccccc2)N2[C@H]1[C@@H](C(=O)N1CCCCCCC1)[C@]1(C(=O)Nc3ccc(C#CC4=CCCCC4)cc31)[C@H]2c1ccc(O)cc1	none (no result: LGR2 antag, rRNA inh HTS)
CCOC(=O)C1=C(c2ccccc2)NC(=O)NC1c1ccc(O)c(Cl)c1 (stereo not given)	PAX8 reporter 70, EWS-Fli block 68
Cc1ccc(C)c(N2CN(CCC3=CCCCC3)CNC2=S)c1	rRNA inh HTS -28.1
O=C(CCN1C(=O)/C(=C\c2cccs2)SC1=S)Nc1ccc(C(=O)O)cc1	none (no result: PGC1a acetyl inh)
COc1c(Cl)cc(Cl)cc1C(=O)Nc1ccc(C(=O)O)cc1	none (no result: SIRT5 block, EWS-Fli block, rRNA inh HTS)
O=C(Nc1cc(Cl)ccc1-n1cncn1)c1ccc([N+](=O)[O-])o1	PAX8 reporter 63, rRNA inh HTS -21 (no result: PGC1a acetyl inh)
CC(CN1CCN(C)CC1)OC(=O)c1ccccc1Cl (stereo not given)	none (no result: SIRT5 block, LGR2 antag, PAX8 reporter, EWS-Fli block, rRNA inh HTS)
CC(C)NC(=O)N(C)C[C@H]1OCCCC[C@H](C)Oc2ccc(NC(=O)CCC(F)(F)F)cc2C(=O)N([C@H](C)CO)C[C@@H]1C	none (no result: EWS-Fli block)
CC1CCC(C(C)C)C(OC(=O)Cn2c(-c3ccc(Cl)cc3)[n+](C)c3ccccc32)C1 (stereo not given)	PAX8 reporter 96.5
Cc1noc(/C=C/N(C)C)c1S(=O)(=O)N1CCCC(C(=O)NC2CCCCC2)C1 (stereo not given)	none
CCOC(=O)c1cc(OC(=O)c2ccccc2OC)n(-c2ccccc2)n1	none (no result: PAX8 reporter, EWS-Fli block)
C[C@@H]1CN([C@@H](C)CO)C(=O)Cc2cc(N(C)C)ccc2O[C@@H]1CN(C)Cc1ccc(C(=O)Nc2ccccc2N)cc1	PAX8 reporter 76, EWS-Fli block inconclusive
COc1cc2ccccc2cc1C(=O)NC1CCCC1	rRNA inh HTS -21
Cc1ccc(S(=O)(=O)CCSC(=N)N)cc1	PAX8 reporter 68.9
Nc1c(O)ccc2c1C(=O)c1ccccc1C2=O	rRNA inh HTS -56.0 (no result: PGC1a acetyl inh)
Cc1ccc(S(=O)(=O)N(C)C[C@@H]2OCCCC[C@H](C)Oc3ccc(NC(=O)Nc4ccc(F)cc4)cc3C(=O)N([C@H](C)CO)C[C@H]2C)cc1	PAX8 reporter 63.6
O=C(Nc1ccccc1F)N1C[C@@H]2N[C@H](C1)C2c1ccc(/C=C/c2ccccc2)cc1 (stereo not given in full)	SIRT5 block 26.9
CC(C)(C)N(Cc1ccccc1)C(=O)COC(=O)c1ccc([N+](=O)[O-])o1	none (no result: rRNA inh HTS)
C[C@@H]1CN([C@H](C)CO)C(=O)c2ccccc2-c2ccccc2CO[C@@H]1CN(C)CC1CC1	none (no result: SIRT5 block, LGR2 antag, PGC1a acetyl inh, PAX8 reporter, EWS-Fli block)
CO[C@H]1CN(C)C(=O)c2ccc(NC(=O)Nc3cc(F)ccc3F)cc2OC[C@@H](C)N(C(=O)c2cnccn2)C[C@@H]1C	none (no result: PAX8 reporter)
C#CCN(C[C@@H]1[C@@H](OC(=O)NCc2ccco2)[C@@H](OC(=O)NCc2ccco2)Cn2c(=O)ccc(=O)n21)S(=O)(=O)c1ccc(C)cc1	LGR2 antag inconclusive, PAX8 reporter 73.0 (no result: rRNA inh HTS)
C[C@@H]1CCCCO[C@@H](CN(C)S(=O)(=O)c2cn(C)cn2)[C@@H](C)CN([C@@H](C)CO)C(=O)c2cc(NS(=O)(=O)c3ccccc3)ccc2O1	none
CCn1nc(C)cc1-c1nnc(Sc2ncc([N+](=O)[O-])s2)n1C	PAX8 reporter 78, EWS-Fli block 69
COc1ccc(C(=O)NC(=S)NCc2cccnc2)cc1OC	rRNA inh HTS -29
COc1ccc2c3c([nH]c2c1)[C@@H](CO)N(C(=O)NC(C)C)CC31CCN(C(=O)c2cccnc2)CC1	none (no result: PGC1a acetyl inh, PAX8 reporter)
COc1ccc(NC(=O)CN(c2ccc(Cl)cc2)S(C)(=O)=O)cc1OC	SIRT5 block 24.7
CCn1nnc2cc(C(=O)NCCc3ccccc3F)ccc21	LGR2 antag 53.7, EWS-Fli block 56.2 (no result: PGC1a acetyl inh)
COc1cc(N(C)C)ccc1C=c1c2ccccc2n2c1cc(-c1ccccc1)[n+]2C	LGR2 antag 79, PAX8 reporter 88
CCN(CC)c1ccc(/C=N/NC(=O)c2ccc(Br)o2)cc1	rRNA inh HTS -23 (no result: PGC1a acetyl inh)
CN(C)CCCN(C(=O)CCc1ccccc1)c1nc2c(F)cccc2s1	none (no result: SIRT5 block, PAX8 reporter, EWS-Fli block, rRNA inh HTS)
COC(=O)C[C@H]1CC[C@H]2[C@H](COc3ccc(NC(=O)c4ccccc4)cc3C(=O)N2C)O1	none
